Assay results published in PubChem BioAssay (NCATS).
Records with an inconclusive call do not appear. Entries that show only a call come without a potency. Activity calls are given as the source filed them. Calls come from the whole dose curve; as a rule, active = well fitted curve in the direction sought with a large enough effect; inconclusive = small, poorly fitted or top-dose-only effect, or another doubt; inactive = no such curve, though single readings can be large; an effect the other way counts as inactive or inconclusive.

Tested on: Zika virus NS2B-NS3 protease (unlinked)
Test: Optimization of GU AMC qHTS for Zika virus inhibitors: Unlinked NS2B-NS3 protease assay (AID 1347151); note: nearly all actives have a fitted effect of over 80% in size
Settings: recombinant ZIKV NS2B-NS3 protease, fluorogenic AMC substrate; series mostly up to 52.5 µM
Source text: Avindra Nath, Ph.D., National Institute of Neurological Disorders and Stroke (NINDS), Bethesda, MD
Radhakrishnan Padmanabhan, Ph.D., Georgetown University (GU), Washington D.C.
Zika Virus causes congenital defects, including microcephaly and is associated with Guillain-Barre syndrome, eningoencephalitis and myelitis in infected adult. […] Using a target-based approach, we hope to establish a screening paradigm to uncover novel, cell-active NS2B-NS3 protease (Zika Virus) specific inhibitors from NCATS' collection of small molecules using qHTS.
Early Translation Branch (ETB)
National Center for Advancing Translational Sciences (NCATS), Rockville, MD
National Institute of Health (NIH), Bethesda, Maryland
Padmanabhan lab provided the NS2B hydrophilic domain and NS3 protease domain in a noncovalent complex used for the unlinked assay. Control compound aprotinin is obtained from Thermo Scientific (#78432; Waltham, Massachusetts). NS2B-NS3 AMC substrate (Bz-Nle-Lys-Arg-Arg-AMC; Nle-KRR-AMC) purchased from Bachem (#I-1995; Torrance, CA). Ac-VKTGKR-AMC purchased from Genscript or Bachem, Ac-FAAGKR-AMC purchased from Genscript, Ac-GLVKRR-AMC purchased from Genscript, Ac-LKKR-AMC purchased from Genscript.
GU AMC unlinked NS2B-NS3 protease qHTS protocol:
Briefly, 3 microL of Zika virus unlinked NS2B-NS3 protease (25 nM for linked final concentration), in assay buffer (10 mM Tris-HCl pH 8.0 with 0.01% Tween 20) was dispensed into a 1,536-well solid-bottom black plate (Greiner Bio One, Monroe, NC). Twenty-three nL of compounds (final concentration range 7.28 nM to 114 microM) or control Aprotinin (final concentration range 3.47 nM to 114 microM) were transferred via Wako Pin-tool (Wako Automation, Richmond, VA). […] Plates were then read immediately on a ViewLux High-throughput CCD imager (PerkinElmer, Waltham, MA) equipped with standard UV fluorescence optics (340(30) nm excitation, 450(20) nm emission) then incubated (room temperature, protected from light) for 15 minutes (~20% conversion). The change in fluorescence intensity over the 15-minute reaction period was normalized against no-inhibitor and no-enzyme controls and the resulting percent inhibition data were fitted to a 4-parameter Hill equation. Aprotinin was used as the intraplate control.

SMILES | outcome
COc1ccc(C(=O)N2CCCC2=O)cc1 | inactive
CC(C)=CCN1CC[C@@]2(C)c3cc(O)ccc3C[C@@H]1[C@@H]2C | inactive
COC(=O)C1=CCCN(C)C1 | inactive
NC(=O)CN1CCCC1=O | inactive

Tested on: Zika virus NS2B-NS3 protease
Test: Primary screen GU AMC qHTS for Zika virus inhibitors (AID 1347154); note: nearly all actives have a fitted effect of over 70% in size; note: potency is the fitted concentration of half-maximal effect
Settings: Zika NS2B-NS3 unlinked protease, AMC fluorogenic substrate; series mostly up to 54.1 µM
Method in brief: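 Unlinked Zika NS2B hydrophilic domain–NS3 protease complex at 25 nM in 10 mM Tris-HCl pH 8.0, 0.01% Tween 20, with an AMC peptide substrate. Fluorescence change (340/450 nm) over 15 min at room temperature, normalized to controls, fitted to 4-parameter Hill.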

SMILES | Potency
COc1ccc(C(=O)N2CCCC2=O)cc1 | inactive
CC1N=C(N)OC1c1ccccc1 (stereo unspecified) | inactive
C[C@H]1C(=O)O[C@@H]2CCN3CC=C(COC(=O)[C@](C)(O)[C@]1(C)O)[C@H]23 | inactive
ClCCCN1CCN(c2cccc(Cl)c2)CC1 | inactive
N#Cc1nn(-c2c(Cl)cc(C(F)(F)F)cc2Cl)c(N)c1S(=O)C(F)(F)F (stereo unspecified) | inactive
CCC(=O)C(CCN(C)C)(c1ccccc1)c1ccccc1 | inactive
COCC(=O)N(c1c(C)cccc1C)C(C)C(=O)OC (stereo unspecified) | inactive
COc1ccc2[nH]cc(CCN(C(C)C)C(C)C)c2c1 | inactive
c1cc2c(c(N3CCNCC3)c1)OCCO2 | inactive
CNC(C)Cc1ccccc1OC (stereo unspecified) | inactive
CN1CCC(N(Cc2ccccc2)c2ccccc2)CC1 | inactive
CCOC(=O)C(c1c(O)c2ccccc2oc1=O)c1c(O)c2ccccc2oc1=O | inactive
O=C1CN2CCOC2(c2ccccc2Cl)c2cc(Cl)ccc2N1 (stereo unspecified) | inactive
O=C(CCCN1CCC(n2c(=O)[nH]c3ccccc32)CC1)c1ccc(F)cc1 | inactive
COP(=O)(OC)OC=C(Cl)Cl | inactive
Oc1c(Br)cc(Br)cc1Br | inactive
CC1=C2[C@H]3OC(=O)[C@@H](C)[C@@H]3CC[C@@]2(C)C=CC1=O | inactive
CN(C)CCc1c[nH]c2ccc(O)cc12 | inactive
CC(C)(O)C(Cl)(Cl)Cl | inactive

SMILES | Potency
COc1cc(CC(C)N)c(OC)cc1Br (stereo unspecified) | inactive
CCc1ccc(C2CCNCC2)cc1 | inactive
CCOC(C(=O)OCCN(C)C)(c1ccccc1)c1ccccc1 | inactive
Nc1ccc(Cl)cc1C(=O)c1ccccc1F | inactive
CC(CC(C(N)=O)(c1ccccc1)c1ccccc1)N(C)C (stereo unspecified) | inactive
CC1Sc2c(C(=O)O)c(=O)c3cc(F)c(N4CCNCC4)cc3n21 (stereo unspecified) | inactive
CCC1(CC)C(=O)NC(=O)NC1=O | inactive
CN1CCc2cc(Cl)c(O)cc2[C@H]2c3ccccc3CC[C@@H]21 | inactive
CC[C@H](O)C(C[C@H](C)N(C)C)(c1ccccc1)c1ccccc1 | inactive
CNC(=O)NC(O)C(Cl)(Cl)Cl (stereo unspecified) | inactive
COC(=O)C1=CCCN(C)C1 | inactive
COP(=S)(OC)Oc1ccc(Sc2ccc(OP(=S)(OC)OC)cc2)cc1 | inactive
NC(=O)CN1CCCC1=O | inactive
Cc1c(Cl)c(=O)oc2cc(OP(=O)(OCCCl)OCCCl)ccc12 | 14.4 µM (active)
CCC1(c2ccccc2)CCC(=O)NC1=O (stereo unspecified) | inactive
CCCCCCCCC(=O)NCc1ccc(O)c(OC)c1 | inactive
O=C1NCN(c2ccccc2)C12CCN(CCCOc1ccc(F)cc1)CC2 | inactive
Oc1ccc([C@H]2CNCc3c2ccc(O)c3O)cc1O | 10.2 µM (active)
